# The campaign covered roughly 75,000 compounds. About 15 (0.02%) were called active. Not shown: some 3% with an inconclusive outcome. The sample holds actives, similar compounds and a random draw of the others, so the mix is not that of the screen. Values without a mark were called inactive. Calls come from the whole dose curve; as a rule, active = well fitted inhibition curve with a large enough effect in the main read-out, with a control signal flat (not every such curve was filed as active); inconclusive = small, poorly fitted or top-dose-only effect, or a change in a side signal; inactive = flat fitted curve, though single readings scatter.
# Target: Caspase-7 (Homo sapiens) (UniProt P55210)
# Test: qHTS Assay for Allosteric/Competitive Inhibitors of Caspase-7; for activity change, negative = inhibition: % of control where 0% means no effect
# Details: recombinant caspase-7, Ac-DEVD-AFC fluorescence rate; series mostly up to 57.5 µM; activity change, negative = inhibition: at the top concentration
# From the text: NIH Molecular Libraries Screening Centers Network [MLSCN]
# NIH Chemical Genomics Center [NCGC]
# PI Name: Dr. James Wells,
# Dr. Enrique Perez-Paya, Dr.Janice Williams, Dr. Dennis Wolan, a person
# The caspases (Cysteine Aspartyl Protease) comprise a related family of 14 dimeric proteases that are critical mediators of apoptosis (programmed cell death) and inflammation. The caspases represent an important class of drug targets for stroke, ischemia, cancer and inflammatory diseases. […] One goal of this project was to identify compounds that act as allosteric inhibitors via stabilizing the procaspase form of the enzyme. Previous work in Well's laboratory has shown that such allosteric inhibitors can be identified and these act by binding at the dimer interface of enzyme (Hardy, Lam et al., 2004).
# The biochemical assay was configured using purified caspase 7 at a high enzyme concentration to promote formation of the homodimers and thus facilitate the identification of allosteric inhibitors. The overall goal was to identify reversible inhibitors with better drug-like properties than the currently available set of aspartyl-containing peptidomimetics that covalently bind the active site. Caspase 7 was assayed using the profluorescent substrate Ac-DEVD-AFC. After initiation of the assay with substrate the plates were rapidly read using an automated robotic system (Kalypsys, Inc.) to maintain consistent timing. A kinetic mode of detection was used where the initial rate was collected (estimated final product formation was ~10%). Compounds were screened as a concentration-titration series that ranged from 57 uM to 0.7 nM. Below is the protocol used for caspase 7.
# NCGC Assay Protocol Summary:
# Caspase 7 was prepared in buffer (50 mM HEPES pH 7.5, 50 mM KCl, 200 mM NaCl, 10 mM DTT, 0.1% CHAPS) at a concentration of 66.6 nM and 3 uL was dispensed to all wells using black solid Kalypsys 1536-well plates. 20 nL of DMSO containing compounds was added using a pin-tool (Kalypsys Inc.) to columns 5-48. Then 20 nL of DMSO solution from a control plate was added to columns 1-4. Controls were: Column 1, 16 point titration with each concentration in duplicate (1:1 dilutions in DMSO; final starting concentration was 57 uM) of the caspase 7 inhibitor Ac-DEVD-CHO (Alexis Biochemicals); Column 2, a 16 point titration with each concentration in duplicate of the free AFC fluorophore prepared in DMSO (Alexis Biochemicals), final starting was 40 uM; Column 3 neutral (DMSO only) control; Column 4: DMSO alone, to serve as a negative control (no substrate was added). Then 1 uL of 20 uM the substrate Ac-DEVD-AFC (Alexis Biochemicals) prepared in the same buffer was dispensed to all wells except columns 2 and 4 and the plates were immediately transferred (< 1 min) to the Viewlux. The plates were then exposed using 405 nm excitation/520 nm emission filters for 4 sec and read at 20 sec intervals for 3 min. Final enzyme concentration was 50 nM and the final substrate concentration was 5 uM.
# Concentration-response curves were fitted to the data calculated from slope of the linear regression of fluorescent intensity versus time (the rate). The concentration-effect curves were then classified based on curve quality (r2), response magnitude and degree of measured activity. […] Inconclusive compounds had appreciable concentration-dependent effects on both the measured rate and the interpolated basal fluorescence intensity at the start of the reaction but where the basal fluorescent intensity was marginal (e.g. < 10-fold). Inconclusive compounds also encompass highly fluorescent compounds (>100-fold increases in fluorescent intensities values relative to controls) where artificial concentration-dependent decreases in the rate occurred at high compound concentrations due to fluorescent interferences.
# Keywords: Caspase 7, proteases, profluorescent, MLSMR, MLSCN, NIH Roadmap, qHTS, NCGC
# Potency is the fitted concentration of half-maximal effect.
# Sequence of Caspase-7 (Homo sapiens) (P55210 24-198 limits assumed): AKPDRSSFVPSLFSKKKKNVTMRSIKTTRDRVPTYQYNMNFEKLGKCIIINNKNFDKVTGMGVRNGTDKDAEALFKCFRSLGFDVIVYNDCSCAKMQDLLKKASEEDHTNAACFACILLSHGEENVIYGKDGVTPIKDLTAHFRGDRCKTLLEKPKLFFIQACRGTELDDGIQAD
# Sequence of Caspase-7 (Homo sapiens) (P55210 207-303 limits assumed): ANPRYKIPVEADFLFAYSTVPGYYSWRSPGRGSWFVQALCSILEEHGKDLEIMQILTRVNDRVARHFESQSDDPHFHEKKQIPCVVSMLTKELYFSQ
SMILES,"activity change, negative = inhibition",Potency
CC(=O)Oc1c2c(c3c(c1CC=C(C)C)O[C@@]14C(=CC5CC1C(C)(C)OC4(C/C=C(\C)C(=O)O)C5=O)C3=O)OC(C)(CCC=C(C)C)C=C2 (some centres undefined),-23.4%,–
CN(C)/C=N/c1cc(=O)n(C)c(=O)n1CC1CC1,-0.251%,–
CCOc1cc(C(=S)N2CCOCC2)ccc1O,-0.0185%,–
CC(C)(C)c1ccc(NC(=O)NCc2ccco2)cc1,-2.01%,–
C[C@@H]1O[C@@H](OC[C@H]2O[C@@H](Oc3c(-c4cccc(O)c4O)oc4cc(O)cc(O)c4c3=O)[C@H](O)[C@@H](O)[C@@H]2O)[C@H](O)[C@H](O)[C@H]1O,-1.32%,–
Cn1c(=O)cc(SCC(=O)N2CCN(C(=O)c3ccco3)CC2)c2ccccc21,0.0908%,–
COC(=O)[C@@H]1C[C@@]2(O)[C@H](O)[C@H](O)[C@H](O)C[C@H]2N1Cc1ccc(C(C)(C)C)cc1,-0.0221%,–
OCCCNCc1ccccn1,0.29% [at 11.5 µM],–
COc1ccc(OCc2cccc(C(=O)N3CCCC3)c2)cc1,-1.42%,–
CN1CCC(CNC(=O)c2ccc(-n3c(=O)c(=O)[nH]c4ccccc43)cc2)CC1,-0.892%,–
Cc1noc(C)c1CSc1nc2cc(S(=O)(=O)N3CCOCC3)ccc2o1,3.09%,–
O=C1OC(C(O)CO)C(O)=C1O (centres undefined),1.71%,–
O=C(OCc1nnc(-c2ccccc2)o1)c1ccc2c(c1)C(=O)N(CCc1ccccc1)C2=O,-1.28%,–
COc1ccc(C2C(C(=O)N3CCN(c4ccc(OC)cc4)CC3)c3ccccc3C(=O)N2C)cc1 (centres undefined),1.08%,–
CC(C)[C@H]1CC[C@@H](C)C[C@H]1O,0.98%,–
O=C(NCc1ccccn1)c1ccc2nc(-c3ccco3)c(-c3ccco3)nc2c1,–,25.1 µM (active)
O=C1CCCC(O)=C1C=NCCc1ccccc1,1.03%,–
CCC(Oc1ccccc1)C(=O)NCc1cccnc1 (centres undefined),-0.0605%,–
N#CCC(=O)NC(=O)NCC1CC1,-1.24%,–
C[C@H]1CC[C@H](C(=O)O)N[C@@H]1c1ccc(C#Cc2ccccc2)cc1,1.78% [at 11.5 µM],–
O=C(c1cccnc1NCc1ccccc1)N1CCOCC1,-1.76%,–
CC(=O)Nc1ccc(NC(=O)CN2CCCC(C)C2)c(Cl)c1 (centres undefined),-0.338%,–
CO[C@H]1COC(=O)CCC[C@@H](C)[C@H](OC)COC(=O)[C@@H](C)NC(=O)C/C=C\[C@@H]1C,0.707% [at 11.5 µM],–
CCC(C)(C)n1nnnc1C(c1cccs1)N1CCN(Cc2ccccc2)CC1 (centres undefined),-8.5%,–
CCN(c1ccccc1)S(=O)(=O)c1cccc(C(=O)O)c1,-0.863%,–

SMILES,"activity change, negative = inhibition",Potency
O=C(Nc1cccc(-c2nnc(-c3ccccc3)o2)c1)C1CCCO1 (centres undefined),-0.105%,–
Cc1cccc(-n2c(O)c(C=Nc3ccccc3N)c(=O)[nH]c2=O)c1,-4.62%,–
CN(C)CCSS(=O)(=O)O,-1.05% [at 11.5 µM],–
Oc1ccc(O)c2c(O)cccc12,-27.9%,–
COc1c(C(C)C)oc2cc3oc(=O)ccc3cc12,-1.38%,–
COc1c2c(cc3occ(-c4ccc5c(c4)OCO5)c(=O)c13)OC(C)(C)C=C2,-5.41%,–
Cn1c(N)c(C(=O)COC(=O)c2cc(C(F)(F)F)nc3c(C(F)(F)F)cccc23)c(=O)n(C)c1=O,1.07%,–
Cc1cccc(NC(=O)CSc2nnc(CCCCCNC(=O)OC(C)(C)C)o2)c1C,-0.868%,–
CN1CC(=O)N=C1N,2.7%,–
COC(=O)C1=C(N)Oc2cc(C)oc(=O)c2C1c1cccnc1 (centres undefined),1.77%,–
C=C(C)C1CC=C(CO)CC1 (centres undefined),2.74%,–
COC(=O)[C@@H]1C[C@@]2(O)[C@H](O)[C@H](O)[C@H](O)C[C@H]2N1CC1CCCCC1,-0.73%,–
CC1(C)OC2CC(=O)OC[C@@]23C1CC(=O)[C@]1(C)C3CC[C@@]2(C)C(c3ccoc3)OC(=O)C3O[C@@]321 (some centres undefined),-1.5%,–
N#CCCN1CCN(S(=O)(=O)c2ccc(S(=O)(=O)N3CCCC3)cc2)CC1,0.676%,–
Cc1cc(NC(=O)CCC(=O)N(c2cccc(F)c2)C(C(=O)NC2CCCC2)c2ccncc2)no1 (centres undefined),0.523%,–
CCCCCNC(=O)Cc1ccc(OC)cc1,-1.53%,–
Cc1cccn2c(=O)c3cc(C(=O)NCc4ccccn4)n(C)c3nc12,0.28%,–
CCCOc1ccc2c3c(c(=O)oc2c1OCCC)CCC3,-4.43%,–
CNc1ncnc2ccc(-c3cccc(NS(C)(=O)=O)c3)cc12,1.83%,–
Cc1csc(-c2nc3ccccc3n2C)n1,0.971%,–
C=C[C@](C)(O)CCC1C(=C)CCC2[C@@](C)(CO)CCC[C@@]12C (some centres undefined),1.43%,–
CC(=O)OC(C(=O)NC1CCCCC1)c1ccccc1 (centres undefined),0.612%,–
O=C(NCc1ccccn1)c1cc2ccccc2oc1=O,-0.481%,–
Cc1cccc(-c2cc(=O)c3cc(C)ccc3o2)c1,-5.03%,–
